From PubChem BioAssay
Compounds with a hit are over-represented: about 6.3% of the library has one in this group of screens.
HepG2 viability – kills HepG2 cells in TGF-b inhibitor counter-screen; HepG2 CAGA-GFP viability, ATP luminescence, 18 h; Potency, µM (highest dose often 46.1 µM), inactives show top-dose activity change, negative = cytotoxicity, hits mostly cytotoxic; 0.76% of 410,000 active; AID 588856
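HepG2 CAGA-GFP cells (1000/well, DMEM with 1% FBS) received compound, then TGF-beta at 500 pg/mL final, and were incubated 18 hours at 37 degrees C. Viability was read by CellTiter-Glo luminescence. Media-only wells were set as complete cell-killing and DMSO as no toxicity.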
RORg inh – inhibitors of mouse ROR gamma transcriptional activity. P51450. Drosophila S2 Gal4-RORgamma UAS-luciferase reporter, 20 h. Potency, µM (titrated, usually from 53.6 µM), without a hit: at the top dose activity change, negative = inhibition, actives largely listed as inhibitors. 5.4% of 310,000 active. AID 2551; note: % is set by controls: 0 for no effect and ±100 for the full control effect; nearly all actives have a fitted effect of over 60% in size
Target sequence (P51450 whole entry, looked up, the tested form may be a part): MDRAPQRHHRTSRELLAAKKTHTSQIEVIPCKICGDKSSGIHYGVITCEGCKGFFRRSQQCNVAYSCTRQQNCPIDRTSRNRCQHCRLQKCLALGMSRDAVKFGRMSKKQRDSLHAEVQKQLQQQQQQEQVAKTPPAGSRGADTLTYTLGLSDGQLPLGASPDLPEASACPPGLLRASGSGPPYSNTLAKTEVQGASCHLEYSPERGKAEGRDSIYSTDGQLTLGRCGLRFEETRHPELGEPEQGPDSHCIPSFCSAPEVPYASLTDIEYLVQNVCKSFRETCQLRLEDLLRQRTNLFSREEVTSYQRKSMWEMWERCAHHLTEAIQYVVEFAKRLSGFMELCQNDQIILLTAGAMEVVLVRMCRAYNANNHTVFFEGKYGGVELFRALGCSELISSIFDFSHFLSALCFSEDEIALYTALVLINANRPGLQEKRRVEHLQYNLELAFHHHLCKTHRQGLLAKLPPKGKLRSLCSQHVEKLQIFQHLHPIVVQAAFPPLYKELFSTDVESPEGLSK
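Drosophila Schneider cells stably carrying a metallothionein-driven Gal4 DBD–ROR gamma fusion and a UAS-Photinus luciferase reporter were exposed to compound for 1 hr, then induced with copper sulfate (700 uM final) for 20 hr at ambient temperature before luminescence reading.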
ATXN2 expr inh – inhibitors of ATXN2 expression; 0.72% of 360,000 active; HEK-293 ATXN2-luciferase reporter, luminescence, 24 h; Potency, µM (titrated, usually from 57 µM), inactives show at the highest dose activity change, negative = inhibition, most hits filed as inhibitors; note: % is set by controls: 0 for no effect and ±100 for the full control effect; nearly all actives have a fitted effect of over 55% in size
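qHTS (up to 57 uM final) was run with 24 h compound exposure of reporter cells at 37 °C. Each well was multiplexed: SteadyGlo luminescence measured ATXN2-luciferase expression after a fluorogenic Gly-Phe-AFC viability readout (25 uM final).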
Gal4-VP16 FLuc – inhibits Gal4-VP16 luciferase reporter, ROR gamma counter-screen | Drosophila S2 Gal4-VP16 UAS-luciferase, luminescence, 20 h | Potency, µM (highest dose often 53.6 µM), for the others: at the top dose activity, negative = inhibition, most hits filed as inhibitors | 3.5% of 310,000 active | AID 2546;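 note: Gal4-VP16 expression switched on by copper sulfate through the metallothionein promoter; % is set by controls: 0 for no effect and ±100 for the full control effect; nearly all actives have a fitted effect of over 50% in size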
ATXN viability – reduces viability in counter-screen for ATXN expression inhibitors | S2 cells (HEK-293 line with an ATXN2-luciferase reporter) viability, CellTiter-Fluor protease fluorescence, 24 h | Potency, µM (titrated, usually from 56.7 µM), most hits filed as cytotoxic | 0.49% of 400,000 active; note: nearly all actives have a fitted effect of over 40% in size
TGFb inhibitor – blocks TGF-b signaling. 1.2% of 410,000 active. AID 588855. Potency, µM (top dose mostly 46.1 µM), for inactives: top-dose activity, negative = inhibition, most hits filed as inhibitors. HepG2 CAGA-GFP TGF-b/SMAD3 reporter, GFP fluorescence, 18 h; TGF-beta stimulated, 500 pg/mL final; note: % is set by controls: 0 for no effect and ±100 for the full control effect; nearly all actives have a fitted effect of over 65% in size
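GFP signal (ex488/em500-530) from TGF-beta-stimulated HEPG2 CAGA-GFP cells, 500 pg/mL final, 18 h at 37 degrees C in DMEM plus 1% FBS, normalized to unstimulated and DMSO-stimulated controls.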
* hit, by the source's call; i = inactive; ? = inconclusive; · = no result shown; [ ] = another dose, or the depositor's remark. Calls come from the whole dose curve; as a rule, active = well fitted curve in the direction sought with a large enough effect; inconclusive = small, poorly fitted or top-dose-only effect, or another doubt; inactive = no such curve, though single readings can be large; an effect the other way counts as inactive or inconclusive. Potency is the fitted concentration of half-maximal effect.

SMILES	HepG2 viability	RORg inh	ATXN2 expr inh	Gal4-VP16 FLuc	ATXN viability	TGFb inhibitor
Cc1ccccc1OCC(=O)N/N=C/c1cc2ccccc2nc1Cl	-19%	38%	6%	-8%	i	-13%
O=C(C[n+]1ccccc1Cl)c1ccccc1	-1%	·	·	·	·	-9%
Cc1ccc(-n2c(CNc3cccc(Cl)c3)n[nH]c2=S)cc1	-1%	?	-2%[11.3 µM]	-15%	i	-9%
Cc1c(C(=O)N/N=C/c2cccnc2)sc(N)c1C#N	6.3µM*	-25%	2%	?	i	10µM*
O=C1C2C(c3ccccc3)CC=CC2[C@H](c2ccc(C(F)(F)F)cc2)N1Cc1ccccc1 (some centres undefined)	-33%	41%	?	-28%	·	?
Cc1cc(C)nc(SSc2nc(C)cc(C)n2)n1	-40%	5.6µM*	2%	6.3µM*	i	?
N=c1c2c(ncn1CCCO)Oc1c(ccc3ccccc13)C2c1ccccc1 (centres undefined)	-118%	18µM*	·	?	14µM*	?
CC(=O)N1CCc2c(sc(NC(=O)C3CC3)c2-c2nc3ccccc3s2)C1	-8%	-1%	32µM*	-6%	?	?
COc1ccc(-n2c(-c3ccc(Cl)cc3)c[n+]3c2CCc2ccccc2-3)cc1	-20%	?	?	13µM*	i	-17%
O=C(NNC(=O)c1cc2cc(Br)ccc2oc1=O)c1ccc(O)cc1O	-19%	10µM*	?	?	·	?
O=C(CN1C2=NCCN2c2ccccc21)c1ccc2c(c1)OCO2	-8%	-9%	-34%	1%	16µM*	-25%
CCC(NC(=S)NC1CCCCC1)c1ccc(C(C)C)cc1 (centres undefined)	·	1.8µM*	·	2.5µM*	·	·
Cc1ccc(Cn2c(=S)[nH]c3ccccc3c2=O)cc1	-43%	4µM*	5%	6.3µM*	i	?
Cc1nc2ccccn2c1C(=O)N/N=C/c1cc(C)n(-c2ccc(Br)cc2)c1C	3%	11µM*	-25%	?	i	-4%
COc1cccc(C(C)(O)c2nc(-c3ccc(OC)nc3)cs2)c1 (centres undefined)	0%	·	-9%	·	i	-3%
CC(C)(C)c1nc2cc(Cl)c([N+](=O)[O-])cc2o1	-20%	23%	-32%	2%	i	7.1µM*
NC(=S)N/N=C\c1ccccc1OCc1ccccc1	-59%	2.2µM*	-14%	3.5µM*	i	?
N#CN=CN1CC=C(c2ccc(Cl)cc2)CC1	-13%	·	·	·	i	-3%
CC(C)(C)C(=O)Cn1c(=N)n(Cc2ccccc2)c2ccccc21	-39%	?	-32%	-9%	i	?
CCOc1ccc(NC(=O)Cc2ccc(-n3c(C)nc4cccnc43)cc2)cc1	-11%	·	·	·	·	-1%
COc1cccc(Nc2c3c(nc4c(-c5ccccc5)c(C)nn24)CCC3)c1	-13%	?	-6%	3.2µM*	i	-11%
COCCNC(=O)c1cn(C2CCN(C3CCCC3)CC2)nn1	·	·	·	·	i	·
Cc1noc(NS(=O)(=O)c2ccc(NS(=O)(=O)c3ccc(C(C)(C)C)cc3)cc2)c1C	15%	·	·	·	i	21%
CC(=O)c1ccc(NC(=O)c2cnn3c2NC(=C2CC2)C=C3C(F)F)cc1	14%	·	·	·	·	5%
Cc1c(NC(=S)NC(=O)c2ccc(Br)o2)c(=O)n(-c2ccccc2)n1C	0%	2%	·	3%	i	-5%
SMILES	HepG2 viability	RORg inh	ATXN2 expr inh	Gal4-VP16 FLuc	ATXN viability	TGFb inhibitor
COc1cccc(C2(CC(=O)N3CCC(c4nc5ccc(F)cc5[nH]4)CC3)CC(=O)N(C)C2=O)c1 (centres undefined)	·	·	·	·	i	·
COc1cccc(NC(=O)C(C)C)c1	-5%	·	8%	·	i	?
Cc1ccc(S(=O)(=O)N(C)c2ccc(C(=O)Nc3ccccn3)cc2)cc1	-25%	·	5%	·	i	?
O=C(CCSc1ccccc1)OCn1nnc2ccccc2c1=O	-7%	15%	5%	0%	i	4µM*
CN1CCN(C2=C(Cl)C(=O)C(c3cnc(N4CCCCC4)s3)=C(Cl)C2=O)CC1	-32%	-13%	?	0%	25µM*	?
O=C(Cc1cccs1)NNC(=S)NCc1ccc(Cl)cc1	-8%	4µM*	-12%	-15%	i	-29%
O=S(=O)(c1ccc(-c2csc(=Nc3ccc(F)cc3)n2CCCCCCO)cc1)N1CCCC1	-12%	·	32µM*	·	?	?
CCc1ccccc1OCC(=O)Nc1nc(-c2cccnc2)cs1	-2%	3.2µM*	?	11µM*	?	?
CN1/C(=C\C(=O)COC(=O)Cn2nnc(-c3ccccc3)n2)C(C)(C)c2ccccc21	-39%	32%	-35%	28µM*	i	3%
C[C@@H]1CN([C@@H](C)CO)C(=O)c2cc(NC(=O)Nc3ccc(F)cc3)ccc2O[C@@H]1CN(C)Cc1ccc(Oc2ccccc2)cc1	16µM*	·	0%	·	25µM*	?
CC(C)Oc1ccc2c(=O)c3cc(C(=O)O)ccc3oc2c1	·	1%	·	-3%	·	·
CC(C)(C)n1ncc2c(=O)n(Cc3cccc(-c4ccccc4)c3)cnc21	-28%	·	·	·	·	?
CN=c1scc(C)n1/N=C/c1ccc(O)cc1O	-17%	0.63µM*	2%	1.3µM*	i	-17%
CCOC(=O)c1ccccc1NC(=O)CSc1nc2ncccc2o1	2µM*	·	8%	·	i	-1%
NCCCn1c(C(=O)c2cc(Cl)c(N)c(Cl)c2)c2ccc([N+](=O)[O-])cc2[n+]1[O-]	-45%	·	?	·	10µM*	?
Cc1nc([N+](=O)[O-])c(Br)n1Cc1ccccc1	-53%	?	?	?	?	?
O=C1C(=O)N(C2CCN(C(=O)c3ccccc3F)CC2)CCN1Cc1ccc(F)cc1	0%	·	10%	·	i	-9%
C=CCc1cccc(C2C(C)CCC3C(=O)N4C(CCC(C)C4c4cccc(CC=C)c4)C(=O)N32)c1 (centres undefined)	·	1%[10 µM]	·	8%[10 µM]	·	·
CCc1cccc(NC(=O)Cn2c(C(=O)OC)cc3occc32)c1	-112%	·	11%	·	i	-14%
COc1ccc(C(=O)Nc2cccc3cccnc23)cc1OC	-25%	34%	18%	-6%	i	-1%
O=C(Nc1nccs1)c1cnccn1	11%	?	8%	-9%	i	-20%
C=CCN=c1scc(-c2ccc3c(c2)NC(=O)CO3)n1/N=C(\C)c1ccccn1	-42%	11µM*	?	?	i	11µM*
